These results are taken from the supplement of paper PMC12645437, “Orthogonal IMiD-Degron Pairs Induce Selective Protein Degradation in Cells” (ACS Chemical Biology, 2025).

The test has as its target T1, CRBN, Q96SW2.
T1 chain: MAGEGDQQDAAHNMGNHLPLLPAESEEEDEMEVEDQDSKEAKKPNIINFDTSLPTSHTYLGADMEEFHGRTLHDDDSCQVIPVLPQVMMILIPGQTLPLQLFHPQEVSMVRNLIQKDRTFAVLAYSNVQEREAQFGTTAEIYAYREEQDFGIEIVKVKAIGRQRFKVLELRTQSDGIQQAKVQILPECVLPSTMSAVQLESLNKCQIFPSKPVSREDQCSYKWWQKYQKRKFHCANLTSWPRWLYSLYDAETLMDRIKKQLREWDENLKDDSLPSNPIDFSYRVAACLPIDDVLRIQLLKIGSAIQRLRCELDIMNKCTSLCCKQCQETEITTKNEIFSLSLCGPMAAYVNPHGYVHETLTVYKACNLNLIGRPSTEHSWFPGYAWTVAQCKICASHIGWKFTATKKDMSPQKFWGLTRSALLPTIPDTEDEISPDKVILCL
Description: log2 fold change of degron read counts, EGFP-low vs EGFP+ sorted cells (limma voom), compound-induced degradation; higher = more compound-induced degradation of the degron-EGFP fusion; degrons are variants of IKZF1/3 zinc finger 2; compound dose not given here. The settings on record: Jurkat, 18 h. How it is done: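 Pooled library of 8380 IKZF3 ZF2 degron mutants (positions 146-167 varied within the IKZF3 130-189 degron; only the varied core is printed, flanks not printed) fused to EGFP with IRES-mCherry, lentivirally expressed in Jurkat cells. mCherry+ cells were treated with one IMiD compound for 18 h (dose not stated) and FACS-sorted into EGFP-low and EGFP+ populations. Degron sequences were counted by NGS, and log2FC (EGFP-low vs EGFP+) was estimated by limma voom over 3 biological replicates.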

[1] abbreviates: compound: compound 19 (5-tert-butyl-thalidomide).
Setting [2] is: compound: compound 22 (5-morpholino-thalidomide).
The mark [3] stands for this setting: compound: compound 33 (diphenyl IMiD analogue).

Over roughly 8,300 sequences, “log2 fold change of degron read counts, EGFP-low vs EGFP+ sorted cells (limma voom), compound-induced degradation” has its median near -1.1; the highest 2% begin near 3.2. Only a selection was taken, and the highest values are over-represented in it overall.
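Also: pooled lentiviral library of zinc finger degron-EGFP fusions in mCherry-positive Jurkat cells, FACS-sorted after compound exposure, with degron abundance counted by next-generation sequencing.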

With FMCEQCGAYFTQKGNLLRHIKL [46F_47M_49E_50Q_52G_53A_54Y_55F_67L_, Q9UKT9], the “log2 fold change of degron read counts” value is -2.39 under setting [1], -2.36 under setting [2], -0.295 under setting [3] and -2.25 (compound: thalidomide).

Consider LTCEICGFICTQKGNLLRHIKL [46L_47T_49E_50I_52G_53F_54I_55C_67L_, Q9UKT9], for which the “log2 fold change of degron read counts” value is -0.462 under setting [1], -0.661 under setting [2], 0.241 under setting [3] and 1.1 (compound: thalidomide).

Consider FKCDVCGAPFTQKGNLLRHIKL [46F_47K_49D_50V_52G_53A_54P_55F_67L_, Q9UKT9], for which the “log2 fold change of degron read counts” value by setting is: under setting [1], -0.146; under setting [2], -0.607; under setting [3], -2.1; (compound: thalidomide) 0.295.

As for FDCDVCGARFTQKGNLLRHIKL [46F_47D_49D_50V_52G_53A_54R_55F_67L_, Q9UKT9], the “log2 fold change of degron read counts” value under setting [1] is 0.864, the “log2 fold change of degron read counts” value under setting [2] is -0.479, the “log2 fold change of degron read counts” value under setting [3] was -1.77 and the “log2 fold change of degron read counts” value (compound: thalidomide) was -0.643.

Regarding FYCDVCGARFTQKGNLLRHIKL [46F_47Y_49D_50V_52G_53A_54R_55F_67L_, Q9UKT9], the “log2 fold change of degron read counts” value runs as follows: under setting [1], 3.21; under setting [2], 3.28; under setting [3], 0.5; (compound: thalidomide) -0.569.

On to FLCDVCGARFTQKGNLLRHIKL [46F_47L_49D_50V_52G_53A_54R_55F_67L_, Q9UKT9], for which the “log2 fold change of degron read counts” value under setting [1] is -1.59, the “log2 fold change of degron read counts” value under setting [2] was -2.29, the “log2 fold change of degron read counts” value under setting [3] was -1.43 and the “log2 fold change of degron read counts” value (compound: thalidomide) was -0.242.

On to FGCDVCGARFTQKGNLLRHIKL [46F_47G_49D_50V_52G_53A_54R_55F_67L_, Q9UKT9], for which the “log2 fold change of degron read counts” value runs as follows: under setting [1], 1.49; under setting [2], -0.377; under setting [3], -1.65; (compound: thalidomide) -0.568.

As to FMCDVCGARFTQKGNLLRHIKL [46F_47M_49D_50V_52G_53A_54R_55F_67L_, Q9UKT9], the “log2 fold change of degron read counts” value under setting [1] is -1.48, the “log2 fold change of degron read counts” value under setting [2] is -1.88, the “log2 fold change of degron read counts” value under setting [3] turned out to be 0.0127 and the “log2 fold change of degron read counts” value (compound: thalidomide) is -0.773.

FHCDVCGARFTQKGNLLRHIKL [46F_47H_49D_50V_52G_53A_54R_55F_67L_, Q9UKT9]: the “log2 fold change of degron read counts” value is 0.448 under setting [1], 0.585 under setting [2], -1.42 under setting [3] and -1.6 (compound: thalidomide).

In the case of FFCDVCGARFTQKGNLLRHIKL [46F_47F_49D_50V_52G_53A_54R_55F_67L_, Q9UKT9], the “log2 fold change of degron read counts” value was 3.5 under setting [1], 3.15 under setting [2], 0.549 under setting [3] and -0.102 (compound: thalidomide).

As for FWCDVCGARFTQKGNLLRHIKL [46F_47W_49D_50V_52G_53A_54R_55F_67L_, Q9UKT9], the “log2 fold change of degron read counts” value is 2.89 under setting [1], 3.6 under setting [2], 0.211 under setting [3] and 0.033 (compound: thalidomide).

For FVCDVCGARFTQKGNLLRHIKL [46F_47V_49D_50V_52G_53A_54R_55F_67L_, Q9UKT9], the “log2 fold change of degron read counts” value runs as follows: under setting [1], -0.856; under setting [2], 0.623; under setting [3], -0.882; (compound: thalidomide) 0.963.

As to FCCDQCGAVFTQKGNLLRHIKL [46F_47C_49D_50Q_52G_53A_54V_55F_67L_, Q9UKT9], the “log2 fold change of degron read counts” value runs as follows: under setting [1], -2.49; under setting [2], -1.9; under setting [3], -0.705; (compound: thalidomide) -2.14.

FECDVCGAHFTQKGNLLRHIKL [46F_47E_49D_50V_52G_53A_54H_55F_67L_, Q9UKT9]: the “log2 fold change of degron read counts” value reads like this: under setting [1], -2.74; under setting [2], -4.09; under setting [3], -1.55; (compound: thalidomide) -1.76.

Take FECPQCGAPFTQKGNLLRHIKL [46F_47E_49P_50Q_52G_53A_54P_55F_67L_, Q9UKT9]: the “log2 fold change of degron read counts” value was -2.11 under setting [1], -2.37 under setting [2], -1.67 under setting [3] and -1.19 (compound: thalidomide).

For FMCNQCGAKFTQKGNLLRHIKL [46F_47M_49N_50Q_52G_53A_54K_55F_67L_, Q9UKT9], the “log2 fold change of degron read counts” value reads like this: under setting [1], -2.87; under setting [2], -2.47; under setting [3], -2.42; (compound: thalidomide) -2.11.

Regarding LECEICGFGCTQKGNLLRHIKL [46L_47E_49E_50I_52G_53F_54G_55C_67L_, Q9UKT9], the “log2 fold change of degron read counts” value is, setting by setting: under setting [1], -0.956; under setting [2], -2.31; under setting [3], -1.15; (compound: thalidomide) -0.202.

On to FMCDVCGAQFTQKGNLLRHIKL [46F_47M_49D_50V_52G_53A_54Q_55F_67L_, Q9UKT9], for which the “log2 fold change of degron read counts” value reads like this: under setting [1], -1.67; under setting [2], -1.16; under setting [3], 1.5; (compound: thalidomide) -0.932.

Consider FHCNICGACFTQKGNLLRHIKL [46F_47H_49N_50I_52G_53A_54C_55F_67L_, Q9UKT9], for which the “log2 fold change of degron read counts” value reads like this: under setting [1], 1.16; under setting [2], 1.39; under setting [3], 0.659; (compound: thalidomide) -0.53.

For the sequence FGCNQCGHWFTQKGNLLRHIKL [46F_47G_49N_50Q_52G_53H_54W_55F_67L_, Q9UKT9], the “log2 fold change of degron read counts” value was -0.98 under setting [1], -1.42 under setting [2], -1.2 under setting [3] and -0.959 (compound: thalidomide).

Consider FNCPQCGAGFTQKGNLLRHIKL [46F_47N_49P_50Q_52G_53A_54G_55F_67L_, Q9UKT9], for which the “log2 fold change of degron read counts” value runs as follows: under setting [1], -0.184; under setting [2], -2.36; under setting [3], -1.35; (compound: thalidomide) -2.07.

Turning to FECEICGACFTQKGNLLRHIKL [46F_47E_49E_50I_52G_53A_54C_55F_67L_, Q9UKT9], the “log2 fold change of degron read counts” value is 0.505 under setting [1], -1.14 under setting [2], 1.9 under setting [3] and 2.35 (compound: thalidomide).

FCCEICGACFTQKGNLLRHIKL [46F_47C_49E_50I_52G_53A_54C_55F_67L_, Q9UKT9]: the “log2 fold change of degron read counts” value runs as follows: under setting [1], 2.78; under setting [2], 2.06; under setting [3], 2.71; (compound: thalidomide) 2.24.

FVCEICGACFTQKGNLLRHIKL [46F_47V_49E_50I_52G_53A_54C_55F_67L_, Q9UKT9]: the “log2 fold change of degron read counts” value reads like this: under setting [1], 0.542; under setting [2], 1.78; under setting [3], 2.28; (compound: thalidomide) 2.75.

FSCEICGACFTQKGNLLRHIKL [46F_47S_49E_50I_52G_53A_54C_55F_67L_, Q9UKT9]: the “log2 fold change of degron read counts” value by setting is: under setting [1], 3.31; under setting [2], 2.47; under setting [3], 2.56; (compound: thalidomide) 1.4.

With FMCEICGACFTQKGNLLRHIKL [46F_47M_49E_50I_52G_53A_54C_55F_67L_, Q9UKT9], the “log2 fold change of degron read counts” value runs as follows: under setting [1], 0.319; under setting [2], 0.12; under setting [3], 2.53; (compound: thalidomide) 1.09.

Take FQCEICGACFTQKGNLLRHIKL [46F_47Q_49E_50I_52G_53A_54C_55F_67L_, Q9UKT9]: the “log2 fold change of degron read counts” value runs as follows: under setting [1], 1.23; under setting [2], 3.08; under setting [3], 2.71; (compound: thalidomide) 3.48.

FKCEICGACFTQKGNLLRHIKL [46F_47K_49E_50I_52G_53A_54C_55F_67L_, Q9UKT9]: the “log2 fold change of degron read counts” value runs as follows: under setting [1], -0.172; under setting [2], -3.02; under setting [3], -3.63; (compound: thalidomide) -0.785.

Consider FGCEICGACFTQKGNLLRHIKL [46F_47G_49E_50I_52G_53A_54C_55F_67L_, Q9UKT9], for which the “log2 fold change of degron read counts” value is, setting by setting: under setting [1], 3.4; under setting [2], 2.93; under setting [3], 2.06; (compound: thalidomide) 1.14.

Regarding FYCEICGACFTQKGNLLRHIKL [46F_47Y_49E_50I_52G_53A_54C_55F_67L_, Q9UKT9], the “log2 fold change of degron read counts” value under setting [1] turned out to be 3.73, the “log2 fold change of degron read counts” value under setting [2] was determined as 3.6, the “log2 fold change of degron read counts” value under setting [3] amounted to 2.92 and the “log2 fold change of degron read counts” value (compound: thalidomide) turned out to be 1.43.

As to FTCEICGACFTQKGNLLRHIKL [46F_47T_49E_50I_52G_53A_54C_55F_67L_, Q9UKT9], the “log2 fold change of degron read counts” value is 1.77 under setting [1], 2.36 under setting [2], 2.49 under setting [3] and 2.86 (compound: thalidomide).

With FDCEICGACFTQKGNLLRHIKL [46F_47D_49E_50I_52G_53A_54C_55F_67L_, Q9UKT9], the “log2 fold change of degron read counts” value by setting is: under setting [1], 1.52; under setting [2], -0.309; under setting [3], 0.629; (compound: thalidomide) 0.633.

Turning to FRCEICGACFTQKGNLLRHIKL [46F_47R_49E_50I_52G_53A_54C_55F_67L_, Q9UKT9], the “log2 fold change of degron read counts” value by setting is: under setting [1], 0.0911; under setting [2], -0.251; under setting [3], 1.83; (compound: thalidomide) 1.53.
